# In the supplement of paper PMC10849652:
# About 8,800 targets were measured; listed, in parts, are those with a hit and a random draw of the rest. About 0.5% of all pairs of compound and target were hits. A number with no mark means an inactive call.
# Legend:
# Assay in all cases: log2 fold change, soluble protein after heating vs DMSO (PISA); higher = thermal stabilisation; K562 lysate, 10 uM; active = over 0.2 and 3.5 SD of the protein, either way, in both replicates (recomputed)
# vemurafenib = compound: CCCS(=O)(=O)Nc1ccc(F)c(C(=O)c2c[nH]c3ncc(-c4ccc(Cl)cc4)cc23)c1F [vemurafenib]
# How it was run: (§1)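 A 30 min treatment with 10 μM compound was applied to crude K562 extract at 1 mg/mL protein in PBS pH 7.4 with 1 mM MgCl2. Heating for 3 min spanned 48°C-58°C, after which aliquots were pooled, adjusted to 0.5% NP-40 at 4°C and spun at 21,000xg for 90 min. TMTpro 16plex LC-MS/MS of the supernatant, with channel sums equalised, gave values recorded as log-two fold change in thermal stability against solvent controls, from duplicates.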
# [1] = compound: CCCS(=O)(=O)Nc1ccc(F)c(C(=O)c2c[nH]c3ncc(Cl)cc23)c1F
# How it was run: as §1
# barasertib = compound: CCN(CCCOc1ccc2c(Nc3cc(CC(=O)Nc4cccc(F)c4)[nH]n3)ncnc2c1)CCOP(=O)(O)O [barasertib]
# How it was run: as §1
# [2] = compound: CC[C@@H]1C(=O)N(C)c2cnc(Nc3ccc(C(=O)NC4CCN(C)CC4)cc3OC)nc2N1C1CCCC1
# How it was run: as §1
# volasertib = compound: CC[C@@H]1C(=O)N(C)c2cnc(Nc3ccc(C(=O)N[C@H]4CC[C@H](N5CCN(CC6CC6)CC5)CC4)cc3OC)nc2N1C(C)C [volasertib]
# How it was run: as §1
# [3] = compound: CCn1c(C(=O)N(C2CC2)C2CC2)cc2c3c(ncn3C)c(Nc3cc(C)n(C)n3)nc21
# How it was run: as §1
# [4] = compound: CCn1cc(-c2ccnc3[nH]c(-c4cccc(CN(C)C)c4)cc23)c(-c2ccc(NC(=O)N(C)C)cc2)n1
# How it was run: as §1
# [5] = compound: CN1CCC(CNc2ccc3ncc(-c4cccc(OC(F)(F)F)c4)n3n2)CC1
# How it was run: as §1
# saracatinib = compound: CN1CCN(CCOc2cc(OC3CCOCC3)c3c(Nc4c(Cl)ccc5c4OCO5)ncnc3c2)CC1 [saracatinib]
# How it was run: as §1
# sotrastaurin = compound: CN1CCN(c2nc(C3=C(c4c[nH]c5ccccc45)C(=O)NC3=O)c3ccccc3n2)CC1 [sotrastaurin]
# How it was run: as §1
# Chain of UniProt Q16512 (Q16512 whole entry, looked up): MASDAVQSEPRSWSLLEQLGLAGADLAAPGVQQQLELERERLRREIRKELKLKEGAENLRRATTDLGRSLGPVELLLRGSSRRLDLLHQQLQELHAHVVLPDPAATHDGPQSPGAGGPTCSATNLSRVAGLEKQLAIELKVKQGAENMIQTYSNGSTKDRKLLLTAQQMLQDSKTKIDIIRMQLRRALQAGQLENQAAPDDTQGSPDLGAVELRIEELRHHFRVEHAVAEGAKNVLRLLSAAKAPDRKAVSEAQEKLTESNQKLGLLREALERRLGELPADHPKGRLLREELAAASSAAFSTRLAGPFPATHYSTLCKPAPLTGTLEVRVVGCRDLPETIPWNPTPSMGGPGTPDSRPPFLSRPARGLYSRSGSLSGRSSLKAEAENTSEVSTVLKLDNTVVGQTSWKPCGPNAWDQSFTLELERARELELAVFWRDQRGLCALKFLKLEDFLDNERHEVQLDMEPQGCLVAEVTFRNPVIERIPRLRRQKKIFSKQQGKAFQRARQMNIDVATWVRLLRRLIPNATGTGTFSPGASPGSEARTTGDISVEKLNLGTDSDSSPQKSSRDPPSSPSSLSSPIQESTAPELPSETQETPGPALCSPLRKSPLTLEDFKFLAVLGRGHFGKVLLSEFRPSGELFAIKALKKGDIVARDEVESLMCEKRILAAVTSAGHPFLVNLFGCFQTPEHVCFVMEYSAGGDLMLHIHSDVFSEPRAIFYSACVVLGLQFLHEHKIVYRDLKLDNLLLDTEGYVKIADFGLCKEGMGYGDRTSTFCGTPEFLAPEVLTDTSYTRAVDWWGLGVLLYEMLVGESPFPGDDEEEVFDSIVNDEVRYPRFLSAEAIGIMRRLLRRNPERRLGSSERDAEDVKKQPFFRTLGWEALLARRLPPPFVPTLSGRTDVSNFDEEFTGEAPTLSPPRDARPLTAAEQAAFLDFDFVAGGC
# Chain of UniProt Q86UU1 (Q86UU1 whole entry, looked up): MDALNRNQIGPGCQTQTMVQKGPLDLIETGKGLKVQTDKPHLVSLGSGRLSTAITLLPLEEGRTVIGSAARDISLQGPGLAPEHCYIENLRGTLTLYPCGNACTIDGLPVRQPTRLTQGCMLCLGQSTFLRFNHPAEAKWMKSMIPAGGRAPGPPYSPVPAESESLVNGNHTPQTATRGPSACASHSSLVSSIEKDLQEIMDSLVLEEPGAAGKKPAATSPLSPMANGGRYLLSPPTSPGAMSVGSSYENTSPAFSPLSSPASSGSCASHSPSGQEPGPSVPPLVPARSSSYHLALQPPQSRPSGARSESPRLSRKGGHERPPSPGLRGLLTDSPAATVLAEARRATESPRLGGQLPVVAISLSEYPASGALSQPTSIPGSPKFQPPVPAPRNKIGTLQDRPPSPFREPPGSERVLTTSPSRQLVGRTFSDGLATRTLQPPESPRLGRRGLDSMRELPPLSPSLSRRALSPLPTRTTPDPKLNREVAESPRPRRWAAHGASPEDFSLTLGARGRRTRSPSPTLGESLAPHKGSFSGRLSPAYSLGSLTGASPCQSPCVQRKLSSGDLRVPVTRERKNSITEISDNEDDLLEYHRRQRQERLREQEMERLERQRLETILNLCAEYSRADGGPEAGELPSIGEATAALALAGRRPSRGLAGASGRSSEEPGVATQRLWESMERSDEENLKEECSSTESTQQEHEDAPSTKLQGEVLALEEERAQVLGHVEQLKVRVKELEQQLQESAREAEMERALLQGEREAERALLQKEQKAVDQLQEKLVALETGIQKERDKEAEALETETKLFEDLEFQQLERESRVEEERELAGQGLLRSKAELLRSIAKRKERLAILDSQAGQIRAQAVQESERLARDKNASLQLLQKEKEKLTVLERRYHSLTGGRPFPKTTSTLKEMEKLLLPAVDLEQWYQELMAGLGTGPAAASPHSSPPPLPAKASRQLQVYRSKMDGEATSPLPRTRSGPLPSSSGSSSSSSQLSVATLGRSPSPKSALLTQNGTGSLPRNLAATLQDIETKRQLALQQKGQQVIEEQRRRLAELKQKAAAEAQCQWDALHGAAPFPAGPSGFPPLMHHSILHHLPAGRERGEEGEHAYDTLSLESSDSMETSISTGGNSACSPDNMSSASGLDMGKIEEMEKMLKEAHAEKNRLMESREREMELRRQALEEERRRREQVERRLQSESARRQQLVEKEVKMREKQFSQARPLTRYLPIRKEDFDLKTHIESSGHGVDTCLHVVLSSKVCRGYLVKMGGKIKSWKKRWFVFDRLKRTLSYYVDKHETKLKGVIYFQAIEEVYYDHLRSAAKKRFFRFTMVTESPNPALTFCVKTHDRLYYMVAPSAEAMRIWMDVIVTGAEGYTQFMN
# Chain of UniProt P78356 (P78356 whole entry, looked up): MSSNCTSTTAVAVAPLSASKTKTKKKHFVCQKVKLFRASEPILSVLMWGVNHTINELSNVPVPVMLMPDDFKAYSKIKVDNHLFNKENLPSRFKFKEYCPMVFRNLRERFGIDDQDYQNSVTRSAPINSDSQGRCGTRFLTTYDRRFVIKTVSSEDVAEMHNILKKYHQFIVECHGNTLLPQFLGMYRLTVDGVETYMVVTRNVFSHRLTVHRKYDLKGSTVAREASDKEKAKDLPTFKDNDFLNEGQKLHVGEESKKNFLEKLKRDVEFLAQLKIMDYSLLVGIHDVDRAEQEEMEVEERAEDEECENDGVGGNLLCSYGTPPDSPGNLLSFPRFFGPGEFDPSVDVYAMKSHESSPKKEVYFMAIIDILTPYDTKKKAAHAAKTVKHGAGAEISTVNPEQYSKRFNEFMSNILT
# Chain of UniProt Q9HBH1 (Q9HBH1 whole entry, looked up): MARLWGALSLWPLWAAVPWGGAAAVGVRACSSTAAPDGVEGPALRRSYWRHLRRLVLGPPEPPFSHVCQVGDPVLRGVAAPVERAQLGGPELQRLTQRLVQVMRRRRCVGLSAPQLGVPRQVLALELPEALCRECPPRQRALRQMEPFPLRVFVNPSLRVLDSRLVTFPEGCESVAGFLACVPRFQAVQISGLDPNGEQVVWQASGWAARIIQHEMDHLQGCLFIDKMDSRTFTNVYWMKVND
# Chain of UniProt Q9H3S7 (Q9H3S7 whole entry, looked up): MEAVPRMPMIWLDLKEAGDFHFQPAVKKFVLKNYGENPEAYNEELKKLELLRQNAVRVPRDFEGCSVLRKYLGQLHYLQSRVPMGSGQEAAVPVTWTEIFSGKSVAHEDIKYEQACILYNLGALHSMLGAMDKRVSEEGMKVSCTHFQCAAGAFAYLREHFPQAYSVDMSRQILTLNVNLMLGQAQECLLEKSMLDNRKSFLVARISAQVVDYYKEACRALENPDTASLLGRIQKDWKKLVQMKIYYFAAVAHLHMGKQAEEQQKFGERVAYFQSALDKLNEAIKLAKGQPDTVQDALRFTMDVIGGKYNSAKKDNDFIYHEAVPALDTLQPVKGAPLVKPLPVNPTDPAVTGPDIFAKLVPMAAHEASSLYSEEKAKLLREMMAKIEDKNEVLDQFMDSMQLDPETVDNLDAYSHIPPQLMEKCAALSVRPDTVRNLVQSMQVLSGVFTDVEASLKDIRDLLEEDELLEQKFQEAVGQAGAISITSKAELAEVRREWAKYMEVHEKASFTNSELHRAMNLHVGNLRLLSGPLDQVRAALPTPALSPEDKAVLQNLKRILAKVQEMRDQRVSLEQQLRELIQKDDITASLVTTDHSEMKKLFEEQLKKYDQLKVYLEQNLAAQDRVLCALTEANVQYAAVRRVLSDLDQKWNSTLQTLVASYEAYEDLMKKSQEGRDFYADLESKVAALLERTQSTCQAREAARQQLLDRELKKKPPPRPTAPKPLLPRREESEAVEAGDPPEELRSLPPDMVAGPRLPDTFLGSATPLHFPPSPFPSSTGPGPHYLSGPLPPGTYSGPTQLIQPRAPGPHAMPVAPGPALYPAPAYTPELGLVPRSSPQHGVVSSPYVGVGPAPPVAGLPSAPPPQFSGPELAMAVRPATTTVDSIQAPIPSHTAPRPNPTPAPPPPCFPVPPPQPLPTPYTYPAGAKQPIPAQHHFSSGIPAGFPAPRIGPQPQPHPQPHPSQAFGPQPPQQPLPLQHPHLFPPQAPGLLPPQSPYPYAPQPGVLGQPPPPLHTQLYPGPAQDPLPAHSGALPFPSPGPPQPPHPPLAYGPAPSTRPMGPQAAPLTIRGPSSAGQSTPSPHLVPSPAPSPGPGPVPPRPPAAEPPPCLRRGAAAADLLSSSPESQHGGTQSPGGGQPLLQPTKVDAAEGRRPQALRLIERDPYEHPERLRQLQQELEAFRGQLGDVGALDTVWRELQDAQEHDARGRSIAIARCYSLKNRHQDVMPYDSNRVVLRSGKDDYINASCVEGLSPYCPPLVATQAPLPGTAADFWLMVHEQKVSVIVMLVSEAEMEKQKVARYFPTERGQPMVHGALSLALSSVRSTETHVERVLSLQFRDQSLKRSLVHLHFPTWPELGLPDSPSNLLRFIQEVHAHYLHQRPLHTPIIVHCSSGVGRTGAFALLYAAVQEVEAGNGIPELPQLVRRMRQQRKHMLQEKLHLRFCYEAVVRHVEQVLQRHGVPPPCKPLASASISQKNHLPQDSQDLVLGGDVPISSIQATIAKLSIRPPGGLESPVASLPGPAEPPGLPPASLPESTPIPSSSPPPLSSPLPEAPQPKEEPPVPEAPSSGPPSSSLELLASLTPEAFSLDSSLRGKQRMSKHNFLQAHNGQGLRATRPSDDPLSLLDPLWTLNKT
# Chain of UniProt P35236 (P35236 whole entry, looked up): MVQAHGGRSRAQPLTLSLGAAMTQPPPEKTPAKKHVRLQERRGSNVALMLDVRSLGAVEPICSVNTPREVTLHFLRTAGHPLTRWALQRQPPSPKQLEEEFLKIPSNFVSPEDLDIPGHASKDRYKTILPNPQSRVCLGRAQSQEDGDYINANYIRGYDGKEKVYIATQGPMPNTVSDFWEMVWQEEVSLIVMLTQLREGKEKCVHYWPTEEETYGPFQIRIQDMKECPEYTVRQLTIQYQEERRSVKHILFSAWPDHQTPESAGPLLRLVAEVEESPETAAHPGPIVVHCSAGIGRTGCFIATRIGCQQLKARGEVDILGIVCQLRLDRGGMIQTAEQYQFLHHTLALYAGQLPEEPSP
Target,log2 fold change (vemurafenib),log2 fold change [1],log2 fold change (barasertib),log2 fold change [2],log2 fold change (volasertib),log2 fold change [3],log2 fold change [4],log2 fold change [5],log2 fold change (saracatinib),log2 fold change (sotrastaurin)
PRKCB isoform 2 (UniProt P05771),0.045,-0.024,-0.017,-0.01,-0.062,0.002,0.073,-0.077,-0.023,0.505 (active)
PIP4K2B (UniProt P78356),0.016,0.012,-0.045,0.21 (active),0.092,0.038,0.048,0.065,-0.045,-0.009
PDF (UniProt Q9HBH1),-0.012,0.03,0.028,-0.118,-0.004,0.01,-0.014,-0.181,0.032,-0.02
PHLDB1 (UniProt Q86UU1),-0.071,0.162,0.01,0.033,-0.044,0.001,0.095,-0.014,0.005,-0.049
PKN1 isoform 2 (UniProt Q16512),0.013,0.049,-0.006,0.013,-0.009,0.024,-0.055,-0.483 (active),0.002,-0.143
PTPN23 (UniProt Q9H3S7),-0.008,0,0.003,-0.006,-0.042,0.026,-0.017,0.007,0.008,-0.001
PTPN7 isoform 3 (UniProt P35236),0.016,0.06,0.026,-0.025,-0.06,0.063,-0.076,0.124,0.005,0.015
